KCNQ2 inh: blocks the rat KCNQ2 potassium channel. actives 1.1% (n = 310,000). O88943. AID 2156. B-score at 10 µM. CHO-K1 KCNQ2, FluxOR thallium flux, 20 min; stronger effect = lower value;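 active = fluorescence ratio B-score at most minus 3 library SDs, with starting brightness B-score within 2 library SDs, cut at about -5.5 in these data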
KCNQ2 enhance: KCNQ2 (rat) channel potentiation; O88943; AID 2239; CHO-K1 KCNQ2, FluxOR thallium flux fluorescence; stronger effect = higher value; actives 0.54% (n = 310,000); B-score at 10 µM;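 active = fluorescence ratio B-score at least 3 SD of library B-scores, with initial fluorescence B-score within 3 of them, cut at about 5.3 in these data; same plate scores as AID 2156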;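 note: B-score of peak minus minimum over baseline fluorescence ratio after K+ and Tl+ stimulus; positive B-score means potentiation of KCNQ2 with more thallium influx and brighter signal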
KCNQ2 block conf: confirmation of rat KCNQ2 potassium channel inhibitors. activity change, negative = inhibition, % at 10 µM. actives 57% (n = 1,000). shares compounds with KCNQ2 inh. KCNQ2-expressing cells, thallium flux, inhibition; stronger effect = lower value;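 note: 0% = vehicle wells and values are ratio percent relative to vehicle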
KCNQ1 spec: KCNQ2 inhibitor that also affects human KCNQ1 channel | KCNQ1-expressing cells, FluxOR thallium flux fluorescence; stronger effect = lower value | activity change, negative = inhibition, % at 10 µM | actives 15% (n = 1,000) | shares compounds with KCNQ2 inh;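 active = activity change at least 3 SD of negative controls below their mean in both duplicate wells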;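 note: CHO cells stably transfected with KCNQ1 and depolarized by potassium stimulus; peak minus minimum fluorescence over baseline after thallium addition; 0% = vehicle negative control and -100% = blank without thallium stimulus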
Target sequence (P51787 whole entry, looked up): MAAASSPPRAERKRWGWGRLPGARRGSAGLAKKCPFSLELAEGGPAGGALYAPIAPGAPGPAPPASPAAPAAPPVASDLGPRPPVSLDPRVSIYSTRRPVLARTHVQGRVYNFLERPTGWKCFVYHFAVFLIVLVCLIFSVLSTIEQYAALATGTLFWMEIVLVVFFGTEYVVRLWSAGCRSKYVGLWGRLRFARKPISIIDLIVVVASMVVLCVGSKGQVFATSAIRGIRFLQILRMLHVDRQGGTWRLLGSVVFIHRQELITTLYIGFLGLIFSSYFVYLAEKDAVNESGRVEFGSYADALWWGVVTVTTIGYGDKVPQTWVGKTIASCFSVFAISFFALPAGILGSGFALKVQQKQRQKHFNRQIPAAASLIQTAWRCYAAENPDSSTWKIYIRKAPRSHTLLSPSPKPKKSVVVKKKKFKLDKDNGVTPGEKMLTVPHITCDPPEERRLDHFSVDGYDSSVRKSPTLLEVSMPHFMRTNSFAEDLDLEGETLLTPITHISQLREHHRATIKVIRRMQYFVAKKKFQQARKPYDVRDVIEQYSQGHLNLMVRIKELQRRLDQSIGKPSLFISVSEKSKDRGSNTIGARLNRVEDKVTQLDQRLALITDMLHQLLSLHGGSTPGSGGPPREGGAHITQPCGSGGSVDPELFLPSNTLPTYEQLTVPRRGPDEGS
CHO parental ctr: KCNQ2 inhibitor counter-screen hit in parental CHO cells. AID 493029. actives 14% (n = 1,000). thallium flux counter-screen; stronger effect = lower value. activity change, % at 10 µM. shares compounds with KCNQ2 inh;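 note: 0% = vehicle negative controls with stimulus buffer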
KCNQ2 patch conf: blocks rat KCNQ2 current in automated patch clamp; KCNQ2-expressing cells; AID 588531; shares compounds with KCNQ2 inh; actives 49% (n = 550); calls only at 10 µM
Active calls of the source: *; i = inactive; . = not tested or not shown; + = active, no number. The list is not random: actives were taken first. Their share in the collection is about 1.6%. Unless noted, the rule behind the calls is not given here.

SMILES	KCNQ2 inh	KCNQ2 enhance	KCNQ2 block conf	KCNQ1 spec	CHO parental ctr	others
O=C(O)/C=C/c1cccc(OCc2ccccc2)c1	i	0.1	.	.	.
O=C(Nn1c(SCc2cccc([N+](=O)[O-])c2)nc2ccccc2c1=O)c1ccccc1	-8.9*	-8.9	-38%*	-40%*	-32%*	KCNQ2 patch conf=+
Cc1ccccc1OCc1nc2ccccc2c(=O)n1/N=C/c1ccco1	-8.9*	-8.9	-33%*	i	i	KCNQ2 patch conf=+
O=C(NC(=S)NCCc1ccccc1)c1cccc(Cl)c1	i	.	.	.	.
Cc1nnc(SCC(=O)Nc2cc(C(F)(F)F)ccc2N2CCOCC2)o1	i	0.41	.	.	.
COc1cccc(CCc2nnc(CCC(=O)N3CCN(Cc4ccccn4)CC3)o2)c1	i	.	.	.	.
O=C(NCCC(=O)N(CCc1ccccc1)Cc1ccccc1)c1ccc(Br)cc1	-9.2*	-9.2	-18%*	i	i	KCNQ2 patch conf=i
COc1ccccc1NC(=O)c1cc(-c2cc(OC)c(OC)c(OC)c2)nc2ccccc12	-8.9*	-8.9	i	i	i
O=C(/C=C/c1ccccc1Cl)N(c1ccccn1)C1CCCCC1	-7.4*	-7.4	i	i	i
CCOC(=O)[C@H]1[C@H]2COc3cc(OC)ccc3[C@@H]2N2C(=O)N(c3ccc(Cl)cc3)C(=O)[C@@]12C	i	.	.	.	.
CCC(=O)N1CCN(c2cc(N3CCCC3)c(F)cc2[N+](=O)[O-])CC1	i	0.05	.	.	.
COc1cccc(C(=O)NC2CC3CCCC(C2)N3S(=O)(=O)c2ccccc2)c1 (configuration not stated)	i	.	.	.	.
Cc1ccc(C(=O)N2CCC(C(=O)c3c(C)cc(C)cc3C)CC2)cc1	i	.	.	.	.
CCn1cnc2cc(NCc3nc4ccccc4n3Cc3ccccc3)ccc21	-8.5*	-8.5	-34%*	i	i	KCNQ2 patch conf=+
CCCCN(C)C(=O)Cn1cnc2sc(C)c(S(=O)(=O)N3CCN(c4ccccc4OC)CC3)c2c1=O	i	2.3	.	.	.
CCC(NC(=O)CCc1nnc(-c2cc(C)on2)o1)C12CC3CC(CC(C3)C1)C2 (configuration not stated)	i	2.5	.	.	.
O=C(COC(=O)C1(c2ccccc2)CC1)NNC(=O)c1ccccc1	i	1.4	.	.	.
CCOc1ccc(-c2nnn(CC#N)n2)cc1OC	i	0.34	.	.	.
O=C(COc1ncnc2ccc(Br)cc12)NCc1ccco1	i	0.23	.	.	.
O=C(CC12CC3CC(CC(C3)C1)C2)Nc1ccccc1N1CCOCC1	-6.8*	-6.8	-30%*	-34%*	-20%*	KCNQ2 patch conf=i
CCCCn1c(-c2csc(CC)c2)n[nH]c1=S	i	1.9	.	.	.
Cc1ccc(C(=O)O/N=C(\N)c2ccc(Br)cc2)cc1C	i	0.55	.	.	.
CCOC(=O)c1c(-c2cccs2)csc1NC(=O)CN(CC)CC	-9.9*	-9.9	i	i	i
Cc1cc2ncc(-c3cccs3)nc2cc1C	i	1.3	.	.	.
CCOc1ccc(-c2nc(CSCC(=O)NC3CCCc4ccccc43)c(C)o2)cc1 (configuration not stated)	-8.8*	-8.8	-40%*	-37%*	-36%*	KCNQ2 patch conf=+
SMILES	KCNQ2 inh	KCNQ2 enhance	KCNQ2 block conf	KCNQ1 spec	CHO parental ctr	others
O=C(c1ccccn1)N1N=C2/C(=C/c3ccccc3)CCCC2C1c1ccccc1 (configuration not stated)	i	.	.	.	.
CCN(CC)S(=O)(=O)c1cccc(NC(=O)CCNC(=O)NC23CC4CC(CC(C4)C2)C3)c1	i	.	.	.	.
O=C(Nc1cccc(C(F)(F)F)c1)c1cccnc1N1CCN(c2ccccc2)CC1	-7*	-7	.	.	.
Cc1ccc(-c2nnn(CC(=O)N(c3ccccc3)C(C(=O)NCC3CCCO3)c3cccs3)n2)o1 (configuration not stated)	i	0.03	.	.	.
O=C(Nc1ncccc1O)c1ccc2c(c1)OCCO2	i	.	.	.	.
CC(C)(C)OC(=O)NC(CCCCNC=O)C(=O)O (configuration not stated)	-6.6*	-6.6	.	.	.
COc1ccc(C(=O)N(Cc2ccco2)Cc2cccs2)c(O)c1	i	.	.	.	.
COc1ccc(CN(C(=O)c2ccco2)c2ccccc2)cc1	i	0.07	.	.	.
COc1ccccc1NC(=O)C(=O)NCC(c1ccco1)N1CCc2ccccc2C1 (configuration not stated)	i	.	.	.	.

Screening results from PubChem BioAssay.
